Bioassay records from PubChem.
VACV mCherry inh: inhibitors of vaccinia virus infection (mCherry reporter signal); 310,000 compounds, 0.63% hits; Vaccinia virus mCherry reporter infection, fluorescence; AID 720579; Potency, µM (top dose mostly 36.5 µM), most hits filed as inhibitors; calls by dose curve; tested in A549 cells; further: nearly all actives have a fitted effect of over 35% in size
VACV Venus inh: inhibitors of vaccinia virus (Venus reporter) | AID 720580 | Potency, µM (titrated, usually from 36.5 µM), usual class: inhibitors | 330,000 compounds, 0.46% hits | Vaccinia virus Venus reporter expression, fluorescence; calls by dose curve; tested in A549 cells; further: nearly all actives have a fitted effect of over 30% in size
HCMV antiviral: inhibitors of human cytomegalovirus; activity change, negative = inhibition, % at 57.5 µM; AID 1259415; HFF cells, HCMV-luciferase reporter, 72 h; hits give low values; 410,000 compounds, 4.5% hits; in the data active means activity change below about -60%; inconclusive means no clear call, values can overlap the other calls; inactive means above about -39%
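HFF cells seeded 16 h at 37C, treated with compounds, infected with luciferase-reporter HCMV at MOI 1 PFU/cell; luciferase read at 72 h post infection, normalized to buffer-only and Salinomycin controls.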
Lassa entry inh: inhibitors of Lassa virus binding or cell entry. Lassa virus pseudotype entry inhibition, cell reporter. AID 540256. 300,000 compounds, 1.2% hits. Potency, µM (doses to about 37.9 µM), hits mostly inhibitors; calls by dose curve; tested in HEK293 cells; further: nearly all actives have a fitted effect of over 50% in size
FMDV inh: foot and mouth disease virus antiviral activity | FMDV antiviral cell-based qHTS | Potency, µM (highest dose often 57.9 µM), actives largely listed as inhibitors | 410,000 compounds, 1.2% hits; calls by dose curve; tested in HEK293T cells; further: read-out not given here; nearly all actives have a fitted effect of over 45% in size
Marburg entry inh: inhibitors of Marburg virus binding or cell entry; Marburg virus pseudotyped entry inhibition, cell reporter; Potency, µM (highest dose often 37.8 µM), hits mostly inhibitors; 300,000 compounds, 1.8% hits; AID 540276; calls by dose curve; tested in HEK293 cells
Numbers stand for hits; . = inactive; ? = inconclusive; / = no result given; ! = not confirmed by another sample; [ ] = dose if it differs, or a comment. Sampled rows, rich in hits. Any-hit rate of the full collection: about 6.5%.

SMILES	VACV mCherry inh	VACV Venus inh	HCMV antiviral	Lassa entry inh	FMDV inh	Marburg entry inh
CCCCCCCCCC[n+]1ccc(/C=C/c2c(C)[nH]c3ccccc23)cc1	?	.	/	/	/	/
CCOC(=O)c1c(C)sc2c1N(C(=O)CCl)c1cc(Cl)ccc1S2	?	.	-96.0	?	10µM	?
COc1ccc(CN(C(=O)c2ccco2)c2ccccc2)cc1	/	.	.	.	.	.
CCOc1ccccc1-n1c(N)c(C(N)=O)sc1=S	/	/	-63	.	.	.
CSCC[C@H](NC(=O)[C@H](Cc1ccccc1)NC[C@@H](NC[C@@H](N)CS)C(C)C)C(=O)O	.	.	/	/	.	/
O=C(Nc1cc(C(F)(F)F)ccc1Cl)c1cnn(-c2ccccc2)c1-n1cccc1	?	.	.	.	32µM	/
COCCOC(=O)C1=C(C)NC(C)=C(C(=O)OC/C=C/c2ccccc2)C1c1cccc([N+](=O)[O-])c1 (configuration not stated)	/	/	/	8.2µM	?	?
CCc1ccc(CNC(=O)C(CC)n2ccc3cc(S(=O)(=O)N4CCCCC4)ccc32)cc1 (configuration not stated)	.	.	.	.	.	/
COC(=O)CCN(C(=O)C1CCN(S(=O)(=O)c2c(C)noc2/C=C/c2ccccc2F)CC1)c1ccccc1	.[7.34 µM]	.[7.34 µM]	.	.	.	/
Cn1cnc([N+](=O)[O-])c1Sc1ncn[nH]1	.	.	.	/	.	/
CN(C)c1ccc(C(=O)N2CCCC(Cn3cc(C(=O)N4CCCC4)nn3)C2)cc1 (configuration not stated)	.	.	/	/	.	/
Cc1cccc(C)c1NC(=O)CN1CCN(C/C=C/c2ccccc2)CC1	.	.	.	/	.	/
C#CCOCCOCCOCCNc1nc(N2CCN(C(=O)CCCCCCCCCCNC(=O)[C@H]([C@@H](C)CC)n3cc(CCCCCN)nn3)CC2)nc(N2CCN(C(=O)CCCCCCCCCCNC(=O)[C@H](CO)n3cc(CCCCCN)nn3)CC2)n1	?	10µM	/	/	.	/
O=C(N/N=C/c1cc(Br)cc(Br)c1O)c1ccncc1	7.9µM	?	.	?	.	?
CCOc1cccc(C(=O)NC(=S)Nc2cccc(C)c2)c1	.	.	-99	?	.	?
O=Cc1ccc([B-](F)(F)F)o1	/	/	.	/	/	/
Cc1[nH]c2ccccc2c1C(=O)COC(=O)c1c(-c2ccccc2Cl)noc1C	?	?	-74.5	.	.	?
COc1ccccc1C1CN(Cc2cccnc2)Cc2ccccc2O1 (configuration not stated)	.	.	/	/	.	/
O=C([C@@H]1[C@@H](CO)[C@@H]2Cn3c(cccc3=O)[C@H]1N2Cc1cccc(Cl)c1)N1CCOCC1	/	/	.	/	/	/
Cc1cc(C(=O)N/N=C/c2ccc([N+](=O)[O-])o2)c(C)o1	/	/	-60.7	/	?	/
O=C(CN1CCCN(Cc2ccccc2F)S1(=O)=O)Nc1ccc(F)c(Cl)c1	.	.	.	.	.	/
Cc1c(Cl)cccc1NC(=O)Cn1c(=O)nc(-c2ccccc2)c2ccccc21	.	.	-87	.	10µM	/
COc1ccc(O[C@H]2C=C[C@@H](c3ccccc3)O[C@H]2COC(=O)CCC(C)=NO[C@H](C)CN2CCCc3nc(C)c(C)cc32)cc1	/	/	/	/	/	.
Cc1cc(N)n2nc(-c3ccccc3)cc2n1	?	.	.	?	.	8.9µM
Cc1ccc(C)n1-c1ccc(N2CCOCC2)cc1	/	/	-73.2	.	.	.
SMILES	VACV mCherry inh	VACV Venus inh	HCMV antiviral	Lassa entry inh	FMDV inh	Marburg entry inh
Cc1[nH]c2ccccc2c1/C=C/c1nc2ccccc2c(=O)[nH]1	12.6µM	?	.	?	.	?
Cc1ccc(CSCCNC(=O)c2ccc(N(C)S(=O)(=O)c3ccccc3)cc2)cc1	/	?	.	?	.	?
Cc1c(C(=O)Nc2cnccn2)oc2ccccc12	.	.	.	.	.	.
Cc1cc2[nH]c3c4ccccc4nc(C)c3c2cc1C	/	/	-101	/	.	/
CCn1c(CCNC(=O)c2ccc(Cl)c(Cl)c2)nnc1SCCOc1ccc(OC)cc1	/	/	-65	.	40µM	.
CCOC(=O)c1c(NC(=S)N2CCOCC2)sc2c1CCN(C(=O)OCC)C2	?	.	-109	.	?	?
O=P1(O)Oc2c(c(-c3ccccc3)cc3ccc4ccccc4c23)-c2c(-c3ccccc3)cc3ccc4ccccc4c3c2O1	/	/	/	/	/	.
O=C(Nc1ccc(Br)cc1Cl)c1cnn2c1NC(=C1CC1)C=C2C(F)F	.	.	/	/	/	/
